Source: PubChem BioAssay (National Center for Advancing Translational Sciences (NCATS))
An excerpt weighted towards active compounds, which were near 4.7% of everything screened.
D1 ag: agonists of human D1 dopamine receptor; actives 1% (n = 360,000); activation, % at 2 µM; P21728; AID 504660; HEK293 T-REx D1 cells, calcium flux, agonist mode; in the data active means activation above about 30%
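Tetracycline-induced HEK293 TREx D1 cells, force-coupled to calcium signalling, were dye-loaded with a no-wash calcium kit. Compound was pin-added after a 10 s baseline. Fluorescence was read kinetically at 1 cycle/s for 180 s, with calcium rises flagged as agonism.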
TRHR agonist-1: activates the human TRH receptor; P34981; TRHR cells, calcium flux fluo-8, FDSS agonist mode; activation, % at 2 µM; actives 0.18% (n = 360,000); AID 493084; in the data active means activation above about 30%
Target sequence (P34981 whole entry, looked up): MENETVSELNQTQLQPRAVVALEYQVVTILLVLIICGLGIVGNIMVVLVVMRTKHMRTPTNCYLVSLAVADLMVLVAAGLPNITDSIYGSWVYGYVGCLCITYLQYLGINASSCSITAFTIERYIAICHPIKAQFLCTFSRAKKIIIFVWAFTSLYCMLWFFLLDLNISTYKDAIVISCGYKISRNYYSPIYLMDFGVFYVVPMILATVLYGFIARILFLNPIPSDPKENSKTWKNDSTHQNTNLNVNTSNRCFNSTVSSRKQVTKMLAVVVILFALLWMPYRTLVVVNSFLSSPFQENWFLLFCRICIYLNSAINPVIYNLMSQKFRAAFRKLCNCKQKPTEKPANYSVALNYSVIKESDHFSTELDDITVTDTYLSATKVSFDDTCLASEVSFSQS
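In this calcium-flux screen, cells bearing human TRHR are dye-loaded with fluo-8, baselined for 10 cycles, then exposed to library compounds; positive kinetic calcium responses during the agonist phase mark hits, with TRH as control.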
D1 potentiator: human D1 dopamine receptor positive modulation. HEK293 TREx D1 cells, calcium flux, dopamine EC20 potentiation. AID 504651. potentiation, % at 10 µM. actives 0.036% (n = 360,000); in the data active means potentiation above about 30%
TRHR enhancer-1: TRH receptor (human) allosteric enhancement; TRHR cells, fluo-8 calcium fluorescence, EC20 TRH enhancement; enhancement, % at 2 µM; actives 0.66% (n = 360,000); in the data active means enhancement above about 30%
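Enhancer read-out: after compound pinning and an initial kinetic agonist-mode read, an EC20 of TRH (10 nM final) was injected and fluo-8 calcium signal (Ex 480/Em 530) followed at 1 s/cycle for 100 cycles in TRHR-expressing cells.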
D1 antagonist: antagonists of human D1 dopamine receptor | P21728 | HEK293 TREx D1 cells, calcium flux, dopamine EC80; active compounds read low | activity change, negative = inhibition, % at 10 µM | actives 3.2% (n = 360,000) | AID 504652; in the data active means activity change below about -30%
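Allosteric or orthosteric antagonism assessed as attenuation of the calcium response to EC80 dopamine, added 180 s after compound, in induced HEK293 Trex D1 cells loaded with no-wash calcium dye.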
TRHR enhancer-2: human TRH receptor allosteric enhancement confirmation; shares compounds with TRHR enhancer-1; TRH receptor cell assay, enhancer confirmation qHTS; 970 tested, under 10 active; activity change, negative = inhibition, % at 46.1 µM;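 further: compound effect scored on response to added TRH at EC20 of 10 nM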
TRHR agonist-2: human TRH receptor agonism confirmation; shares compounds with TRHR enhancer-1; Potency, µM (titrated, usually from 46.1 µM), hits mostly activators; actives 8% (n = 970); TRHR-expressing cells, agonist activation read-out; further: nearly all actives have a fitted effect of over 75% in size
Numbers stand for hits. Unless noted, the call rests on the fitted dose curve; in most records, active means well fitted curve in the direction sought with a large enough effect; inconclusive means small, poorly fitted or top-dose-only effect, or another doubt; inactive means no such curve, though single readings can be large; an effect the other way counts as inactive or inconclusive.

How did CCC(C)S(=O)(=O)c1oc(-c2cccs2)nc1S(=O)(=O)c1ccccc1 (stereo not drawn) do in these assays?
D1 ag: inactive; TRHR agonist-1: inactive; D1 potentiator: inactive; TRHR enhancer-1: inactive; D1 antagonist: inactive

How did COc1cccc(C2CC(c3ccc(NS(C)(=O)=O)cc3)=NN2C(=O)c2ccccc2)c1OC (stereo not drawn) do in these assays?
D1 ag: inactive; TRHR agonist-1: inactive; D1 potentiator: inactive; TRHR enhancer-1: 50; D1 antagonist: inactive; TRHR enhancer-2: inactive; TRHR agonist-2: inactive

What do the screens show for `Cc1ccc(-c2nc(N3CCCC(C)C3)c3ccccc3n2)cc1` (stereo not drawn)?
D1 ag: inactive; TRHR agonist-1: inactive; D1 potentiator: inactive; TRHR enhancer-1: inactive; D1 antagonist: inactive

How did O=C(N/C(=C/c1ccc(Br)cc1)C(=O)N1CCOCC1)c1ccc(Br)o1 do in these assays?
D1 ag: inactive; TRHR agonist-1: inactive; D1 potentiator: inactive; TRHR enhancer-1: 97; D1 antagonist: inactive; TRHR enhancer-2: inactive; TRHR agonist-2: inactive

Results for Cc1sc2ncn(CC(=O)N3CCN(c4ccccc4F)CC3)c(=O)c2c1S(=O)(=O)N1CCC(C)CC1 ?
D1 ag: inactive; TRHR agonist-1: inactive; D1 potentiator: inactive; TRHR enhancer-1: inactive; D1 antagonist: inactive

What do the screens show for `Cc1ccc(OCCNCc2ccccc2)c(C)c1`?
D1 ag: inactive; TRHR agonist-1: inactive; D1 potentiator: inactive; TRHR enhancer-1: inactive; D1 antagonist: inactive

What do the screens show for `COc1ccccc1C(=O)Oc1ccc2c(c1)O/C(=C\c1ccncc1)C2=O`?
D1 ag: 36; TRHR agonist-1: inactive; D1 potentiator: inactive; TRHR enhancer-1: inactive; D1 antagonist: inactive; TRHR enhancer-2: inactive; TRHR agonist-2: inconclusive

How did COc1ccc(Cl)cc1NC(=O)Cc1coc2c(C)c(C)ccc12 do in these assays?
D1 ag: inactive; TRHR agonist-1: inactive; D1 potentiator: inactive; TRHR enhancer-1: inactive; D1 antagonist: inactive

How did CCOC(=O)c1cnc(-n2nc(C)cc2C)nc1Nc1ccc(OC)cc1 do in these assays?
D1 ag: inactive; TRHR agonist-1: inactive; D1 potentiator: inactive; TRHR enhancer-1: 42; D1 antagonist: inactive; TRHR enhancer-2: inactive; TRHR agonist-2: inconclusive

How did CCOCc1c(C(=O)Nc2ccccc2N2CCN(C)CC2)oc2ccccc12 do in these assays?
D1 ag: inactive; TRHR agonist-1: inactive; D1 potentiator: inactive; TRHR enhancer-1: 44; D1 antagonist: inactive; TRHR enhancer-2: inactive; TRHR agonist-2: inactive

How did Cc1cccc(N2C(=O)CSC23C(=O)N(Cc2cccc(C(F)(F)F)c2)c2ccccc23)c1 (stereo not drawn) do in these assays?
D1 ag: inactive; TRHR agonist-1: inactive; D1 potentiator: inactive; TRHR enhancer-1: inactive; D1 antagonist: inactive

How did C[n+]1cn(CC(O)COCc2ccccc2)c2ccccc21 (stereo not drawn) do in these assays?
D1 ag: inactive; TRHR agonist-1: inactive; D1 potentiator: inactive; TRHR enhancer-1: 53; D1 antagonist: inactive; TRHR enhancer-2: inactive; TRHR agonist-2: inactive

What do the screens show for `CC(=O)N1CCN(C(=S)Nc2ccc(SC(F)F)cc2)CC1`?
D1 ag: inactive; TRHR agonist-1: inactive; D1 potentiator: inactive; TRHR enhancer-1: inactive; D1 antagonist: inactive

Results for Cc1ccc(NC(=O)CSc2nc3nc(C)cc(C)c3c(=O)[nH]2)cc1 ?
D1 ag: inactive; TRHR agonist-1: inactive; D1 potentiator: inactive; TRHR enhancer-1: inactive; D1 antagonist: inactive

How did O=C(CSc1nnc(-c2ccccc2)c(-c2ccccc2)n1)NCc1ccco1 do in these assays?
D1 ag: inactive; TRHR agonist-1: inactive; D1 potentiator: inactive; TRHR enhancer-1: 61; D1 antagonist: inactive; TRHR enhancer-2: inactive; TRHR agonist-2: inactive

Results for O=C(NCC(c1cccnc1)N1CCc2ccccc2C1)C(=O)Nc1cccc(Cl)c1 (stereo not drawn) ?
D1 ag: inactive; TRHR agonist-1: inactive; D1 potentiator: inactive; TRHR enhancer-1: inactive; D1 antagonist: inactive

How did Cc1ccc2[nH]c(CSc3nnc(NC(=O)c4ccccc4C)s3)cc(=O)c2c1 do in these assays?
D1 ag: inactive; TRHR agonist-1: inactive; D1 potentiator: inactive; TRHR enhancer-1: inactive; D1 antagonist: inactive
